Source: PubChem BioAssay AID488969 (Vanderbilt High Throughput Screening Facility, 2010)
Over roughly 110,000 compounds, “z-score” has its median near -0.1; the highest 2% begin near 2. What follows is part of a selection rich in the highest values, with near analogues and random picks from the rest. Active and inactive are the calls of the source.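 Rule for the calls: active = z-score in the third read window above 3 or below -3; inactive = the rest.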

The compounds below were run against Metabotropic glutamate receptor 8 (Rattus norvegicus) (UniProt P70579) (assay: rat mGluR8 modulators via GIRK flux, primary screen, cell-based, thallium flux, HTS (AID 488969)). Details: HEK293 rat mGluR8, GIRK (G protein-gated inwardly rectifying potassium channel) thallium flux, FluoZin2; at 10 µM; stronger effect = higher value; submaximal glutamate (EC20) added with thallium.
Sequence of Metabotropic glutamate receptor 8 (Rattus norvegicus) (P70579 whole entry, looked up): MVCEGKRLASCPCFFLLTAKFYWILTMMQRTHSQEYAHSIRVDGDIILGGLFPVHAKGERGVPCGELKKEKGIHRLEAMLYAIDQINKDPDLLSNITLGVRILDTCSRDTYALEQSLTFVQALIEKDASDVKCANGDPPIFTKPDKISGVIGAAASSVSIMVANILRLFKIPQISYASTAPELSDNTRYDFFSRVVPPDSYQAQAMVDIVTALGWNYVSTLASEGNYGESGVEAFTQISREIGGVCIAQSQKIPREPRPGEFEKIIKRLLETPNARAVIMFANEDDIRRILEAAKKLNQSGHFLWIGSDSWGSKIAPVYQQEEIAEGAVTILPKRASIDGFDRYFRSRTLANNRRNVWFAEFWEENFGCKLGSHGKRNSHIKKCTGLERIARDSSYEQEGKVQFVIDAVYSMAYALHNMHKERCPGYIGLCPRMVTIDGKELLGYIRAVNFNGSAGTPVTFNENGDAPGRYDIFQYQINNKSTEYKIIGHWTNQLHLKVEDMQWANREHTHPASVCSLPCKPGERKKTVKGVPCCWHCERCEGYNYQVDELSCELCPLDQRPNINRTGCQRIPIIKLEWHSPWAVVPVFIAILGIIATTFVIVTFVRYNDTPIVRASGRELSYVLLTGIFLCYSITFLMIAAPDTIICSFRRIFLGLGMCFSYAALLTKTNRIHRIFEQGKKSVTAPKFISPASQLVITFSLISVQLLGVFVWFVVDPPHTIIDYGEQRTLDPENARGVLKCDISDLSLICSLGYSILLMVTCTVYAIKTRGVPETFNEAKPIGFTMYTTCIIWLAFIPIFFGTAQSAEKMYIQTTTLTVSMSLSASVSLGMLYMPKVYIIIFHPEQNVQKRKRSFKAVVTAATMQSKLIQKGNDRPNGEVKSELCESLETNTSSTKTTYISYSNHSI

Structure (SMILES)	z-score
Cc1ccc(CN2CCNC(=O)C2CC(=O)O)cc1 (stereo not given)	-0.134
CCc1ccc(OCC(=O)NNC(=O)CSc2ncnc3sc(C)c(C)c23)cc1	0.487
COCCCNCCCCOc1cccc(Br)c1	0.266
CCCCNS(=O)(=O)c1ccc2c(c1)oc(=O)n2CC(=O)OCC	0.0209
Cc1ccc(CN2C(=O)CCSc3ccc(Cl)cc32)cc1	-0.054
COC(=O)c1cc2c(s1)-c1ccccc1OC2	-0.0119
CCCNC(=O)C(=O)Nc1ccc(N(C)C)cc1	-0.0526
CCOC(=O)c1c(C)oc2ccc(OCC(=O)C(C)(C)C)cc12	-1.03
O=C(Nc1ccc2c(c1)OCCO2)C1CCN(c2cnccn2)CC1	2.51
COc1ccc(-c2noc(-c3ccc(Cl)cc3[N+](=O)[O-])n2)cc1OC	-0.0457
O=C(NC(NNc1ccc([N+](=O)[O-])cc1)(C(F)(F)F)C(F)(F)F)c1ccccc1Cl	-0.392
NNc1nc2c(F)cccc2s1	0.0402
CC/C(=N\NC(=O)c1csc(C)c1C)c1cccs1	1.32
CCSc1ncnc2sc(C)c(C)c12	-0.112
CSC1=NSC2=NC(=O)/C(=C/c3coc4ccc(O)cc4c3=O)C(=N)N12	-0.47
Cc1ccc(-c2cc(-c3ccccc3)[nH]c(=S)c2C#N)cc1	3.09 (active)
COc1cc(OC)cc(C(=O)NCc2n[nH]c(=S)n2-c2ccccc2OC)c1	-0.981
O=C(CCc1ccccc1)NNC(=S)NC(=O)c1ccccc1	1.13
C=CCSc1nnc(NC(=O)CSc2ccccn2)s1	-0.421
COCCCNCC1C(Oc2ccc(Cl)cc2)C(=O)N1c1ccccc1C (stereo not given)	0.258
CCCCC1(O)CC(C(F)(F)F)=NN1C(=O)COc1ccccc1 (stereo not given)	0.45
COc1c2occc2cc2ccc(=O)oc12	-0.548
O=C(CN1CCCC1)Nc1c2c(nc3ccccc13)N(Cc1ccccc1)CC2	1.74
Cc1ccc(OCC(O)Cn2c3ccccc3c3ccccc32)cc1 (stereo not given)	-0.222

Structure (SMILES)	z-score
Cc1noc(/C=C/N(C)C)c1S(=O)(=O)N1CCCC(C(=O)NCc2ccc(F)cc2)C1 (stereo not given)	2.21
O=S(=O)(c1ccccc1)n1nc(-c2ccccc2)nc1NCc1ccco1	-0.0427
CCOc1cc(C=O)c(Br)cc1OC1CCCC1	0.0863
CCCn1c(C)cc(/C=C(\C#N)C(=O)OCC(=O)Nc2cccc(OC)c2)c1C	3.42 (active)
Cc1nn(-c2ccc(C(F)(F)F)cn2)c(C)c1Oc1ccccc1O	2.25
COc1ccccc1-n1c(=O)[nH]c2c(C(N)=O)nc(C3CCCCC3)nc21	-0.356
Cc1ccc(NC(=O)C(c2ccccc2)C2CCCC2)cc1 (stereo not given)	3.36 (active)
CCOc1ccc(C(=O)NC(=S)N(Cc2ccccc2)Cc2ccccc2)cc1	11.7 (active)
CCCCNC(=S)N/N=C/c1ccc(C)s1	1.81
NS(=O)(=O)c1ccc2nc(NC(=O)C3CCCO3)sc2c1 (stereo not given)	2.74
Cc1cc2[nH]c(=S)[nH]c2cc1C	0.151
CCOCc1nnc(NC(=O)c2cccs2)s1	0.125
COc1ccc(CN(CCC#N)C(=S)NC(=O)c2ccccc2)cc1	4.49 (active)
Nc1nc2n(n1)C(c1cccs1)CC(c1ccc(F)cc1)N2 (stereo not given)	6.13 (active)
COc1ccc(C(=O)NC(=S)N(Cc2ccccc2)Cc2ccccc2)cc1	16.8 (active)
CCCC(=O)Nc1c(-c2ccc(OC)cc2)c(=O)c2ccccc2n1C	-0.253
COC(=O)CSC1=NS(=O)(=O)c2ccccc21	-2.06
CCC(=O)N1CCN(c2ccccc2NC(=O)COc2ccccc2Cl)CC1	-1.24
CCOc1ccc(NC(=O)CNC(=O)c2ccc(OC)c(OC)c2)cc1	-0.166
CCOC(=O)C1=C(C)NC(C)=C(C(=O)OCC)C1c1ccc(Br)o1	-0.356
Cc1ccc(NC(=S)NCc2ccccc2)cc1[N+](=O)[O-]	3.51 (active)
Cc1ccc(OCC(=O)Nc2oc(-c3ccccc3)c(-c3ccccc3)c2C#N)cc1	-0.212
COCCNC(=O)CCCCCn1c(=S)[nH]c2ccccc2c1=O	1.77
CCCCCCc1cc2cc(C(=O)NC)c(=N)oc2cc1O	11.6 (active)

Structure (SMILES)	z-score
Cc1ccc(NS(=O)(=O)c2cccc(C(=O)N/N=C/c3c(C)nn(-c4ccccc4)c3N3CCCC3)c2)c(C)c1	-0.38
O=C(CN(C(=O)Cn1nnc(-c2cccs2)n1)c1ccc2c(c1)OCCO2)NC1CCCCC1	-0.0843
CCOCCOc1nc2c(c(=O)n(C)c(=O)n2C)n1CCc1ccccc1	-0.18
Cc1nccn1CC(O)Cn1c2ccccc2c2ccccc21 (stereo not given)	2
OC(CNCC1CCCO1)Cn1c2ccc(Cl)cc2c2cc(Cl)ccc21 (stereo not given)	0.381
COC(=O)c1cc(OC)c(OC)cc1NC(=O)Nc1ccc(OC)cc1OC	3.48 (active)
CSc1ccccc1NC(=O)COc1ccccc1Cl	-1.54
O=C1CS/C(=N\c2ccccn2)N1C1CCCCC1	-0.393
Cc1cc(-c2ccccc2)c(C#N)c(=S)[nH]1	0.152
O=C(Nc1ccc(Cl)cc1)C1=Cc2cc(Cl)ccc2OC1	-0.109
CC1(C)Cc2ccccc2-c2nnc(-c3cccnc3)n21	0.241
COc1ccc(CNCCC(c2ccccc2)c2ccc3c(c2)OCO3)cc1 (stereo not given)	2.28
Cc1cc(C(=O)NCC(=O)OCC(=O)N(C)C2CCCCC2)ccc1[N+](=O)[O-]	0.828
CCn1c(SCC(N)=O)nc2sc3c(c2c1=O)CCCC3	8.59 (active)
O=C(OCC(=O)N1CCCCC1)c1cc(NS(=O)(=O)c2ccc(Cl)c([N+](=O)[O-])c2)ccc1O	-0.652
c1cncc(-c2nnc(-c3ccco3)o2)c1	-0.101
O=C(NCc1ccc(F)cc1)C1CCN(C(=O)NCc2ccccc2)CC1	0.336
O=C(Nc1ccc(N2CCN(C(=O)c3ccco3)CC2)cc1)c1ccc2c(c1)OCO2	0.192
Nn1c(SCC(=O)Nc2ccc3c(c2)OCCO3)nnc1-c1ccccn1	-0.0196
CCCCCn1c(N)c(-c2nc3ccccc3s2)c2c([N+](=O)[O-])nn(CC)c(=O)c21	-0.75
S=c1[nH]nc(-c2cc3ccccc3o2)n1Cc1ccccc1	2.66
Cc1ccc(C2NC(c3ccc(C)cc3)C(C)C(=NO)C2C)cc1 (stereo not given)	-0.376
O=C(Nc1cccc(Cl)c1)Nc1nccs1	10.2 (active)
CCC(=O)NC(=S)Nc1ccc(NC(=O)COc2ccc(Cl)cc2Cl)cc1	-0.124

Structure (SMILES)	z-score
CC(C)(C)C1CCC2(CC1)Nc1cccc3cccc(c13)N2	4.88 (active)
Cc1cc(C)c2nc(SCC(=O)N3CC(=O)Nc4ccccc43)c(C#N)cc2c1	-0.188
COc1ccccc1CNC(=O)CSc1ccc(Br)cc1	0.558
COc1cccc(C(=O)/C=C/c2ccc(SC)cc2)c1	0.0506
NC(N)=NS(=O)(=O)c1ccc(NC(=S)NC(=O)c2sc3ccccc3c2Cl)cc1	0.0467
Cc1ccc(NC(=S)NNC(=O)c2ccccc2OC(F)F)cc1	0.966
COc1ccc(N2C(=O)CC(N3CCN(c4ccc(C(=O)c5cccnc5)cc4)CC3)C2=O)cc1 (stereo not given)	-0.186
C=CCNC(=O)C(=O)N/N=C/c1ccco1	0.424
O=C(Nc1nnc(-c2ccco2)o1)c1cccc2ccccc12	0.259
CN(C)c1ccc(C2NCC(CCl)O2)cc1 (stereo not given)	-0.159
CC(c1ccccc1)N1C(=O)c2ccc(C(=O)NCc3ccco3)cc2C1=O (stereo not given)	-0.54
CC(C)(C)NC(=O)C(=O)NNC(=O)COc1ccc(Br)cc1	1.89
COc1cccc(C2c3c(oc4ccccc4c3=O)C(=O)N2CCCN(C)C)c1OC (stereo not given)	-0.0845
CCCc1nc(SCC(=O)c2ccccc2)c2c(=O)n(C)c(=O)n(C)c2n1	0.819
CNC(=S)N1CCN(C(=O)C2CCCO2)CC1 (stereo not given)	-0.25
O=P(CCNCc1ccco1)(c1ccccc1)c1ccccc1	0.267
CCCCCC(=O)Nc1c(-c2ccc(OC)cc2)c(=O)c2ccccc2n1C	0.109
O=C(NC1CCCCC1)C12CC3CC(C1)CC(n1cncn1)(C3)C2	-0.163
COc1ccc(C)cc1NC1=C(Cl)C(=O)N(C2CCCCC2)C1=O	-0.0567
O=C(COc1ccc(CO)cc1Cl)Nc1ccc(F)cc1	0.647
N/C(=N\OC(=O)c1ccc(Br)cc1)c1ccccc1	-0.37
N#CC1(C#N)C2=C(CCCC2)NC(c2ccccc2)C1(C#N)C#N (stereo not given)	-0.0942
CC(=O)c1ccc(NC2CC(O)C(O)CO2)cc1 (stereo not given)	2.32
C/C(N)=C(/C#N)C(=O)CSc1nc2cc(Cl)ccc2c(=O)n1-c1ccc(C)cc1	2.69

Structure (SMILES)	z-score
O=C1NCCN1C(=O)c1ccccc1F	0.555
COc1ccc(OCCNc2cc(N3CCCCC3)ccc2[N+](=O)[O-])cc1	-0.255
CC(C)(C)S(=O)(=O)c1ccc(S(=O)(=O)C(C)(C)C)s1	2.32
CCC(=O)Nc1ccc(NC(=O)CN2CCCC(C)C2)c(Cl)c1 (stereo not given)	-0.146
COc1ccc(CC(=O)NNC(=O)CSc2nnc(Cc3ccc(OC)cc3)n2-c2ccccc2)cc1	-0.277
COc1cccc(C2=NOC(C(=O)Nc3ccccc3SC)C2)c1 (stereo not given)	-0.115
CCCn1c(=N)n(CC(O)c2ccco2)c2ccccc21 (stereo not given)	0.907
O=C(c1cn(-c2ccccc2)nc1-c1cccs1)N(CCO)Cc1ccccc1	-0.178
Cc1nonc1OCC(C)(COc1nonc1C)NC(=O)c1ccccc1	-0.133
CCOC(=O)c1nn(-c2ccccc2)c(=O)cc1SC(C)C	-0.0576
O/N=C/c1cc(Br)ccc1OCc1ccc(F)cc1	-0.142
CCCN(CCC)CCCOC(=O)c1ccc(Cl)cc1Cl	3.95 (active)
CN1CCN(C(=S)NC(=O)/C=C/c2cccc3ccccc23)CC1	2.03
COc1cccc(-c2noc(C3CCCN(S(=O)(=O)c4cccc(Cl)c4C)C3)n2)c1 (stereo not given)	0.354
Cc1ccnc(NC(=S)NC(=O)/C=C/c2ccccc2)c1	-0.0726
O=C(CCNc1cc(Cl)cc(Cl)c1)c1cccs1	0.0113
O=C(Nc1ccccc1)c1ccc(S(=O)(=O)N2CCCCC2)cc1	-0.0563
CCCc1[nH]nc2c1C(c1ccc(OCCN3CCOCC3)c(OCC)c1)C(C#N)=C(N)O2 (stereo not given)	-0.892
Cc1ccc(C)c(OCCCC(=O)Nc2nccs2)c1	-0.0356
COc1ccccc1C(c1nnnn1C(C)(C)C)N1CCN(Cc2ccncc2)CC1 (stereo not given)	-0.332
CCOCCCNc1nc2ccccc2[nH]1	-0.0367
CCCCCCC1CC(CSC(=N)N)OC1=O (stereo not given)	0.116
CCc1nnc2sc(-c3cc(-c4ccccc4)nc4ccccc34)nn12	-0.507
O=c1c2ccccc2[nH]c(=S)n1CC1CCCO1 (stereo not given)	0.302
